697 NFkB inh: inhibitors of the PMA/ionomycin-induced NF-kB reporter in 697 B cells | inhibition, % at 4 µM | hit rate 0.33% among 330,000 | 697 B-cell NF-kB luciferase reporter, 16 h; in the data active = inhibition above about 35%
Shn3 inh set2: Schnurri-3 reporter inhibition in Clone20 osteoblasts; Clone20 osteoblast Shn3 3'UTR firefly luciferase, 24 h; inhibition, % at 12.5 µM; hit rate 0.52% among 360,000; AID 588674;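 active = mean inhibition of at least 75% with every replicate also reaching 75%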
Jurkat NFkB inh: inhibitors of the PMA/ionomycin-induced NF-kB reporter in Jurkat cells. PMA/ionomycin-induced NF-kB luciferase reporter, luminescence. inhibition, % at 4 µM. hit rate 0.53% among 330,000. AID 435003; in the data active = inhibition above about 50%
Gli-Sufu antag: Gli-Sufu pathway antagonism; Sufu-KO-LIGHT fibroblasts, Gli luciferase reporter luminescence; inhibition, % at 5 µM; hit rate 0.74% among 340,000; AID 588413;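 active = inhibition above about 55%, limit read from the data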
Mdm2-MdmX inh: inhibitors of human Mdm2/MdmX interaction. inhibition, % at 8 µM. hit rate 3% among 330,000. SaOS-2 split-luciferase Mdm2/MdmX complementation, luminescence;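 active = inhibition of at least 50% at 8 µM in the primary screen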
Target sequence (O15151 whole entry, looked up): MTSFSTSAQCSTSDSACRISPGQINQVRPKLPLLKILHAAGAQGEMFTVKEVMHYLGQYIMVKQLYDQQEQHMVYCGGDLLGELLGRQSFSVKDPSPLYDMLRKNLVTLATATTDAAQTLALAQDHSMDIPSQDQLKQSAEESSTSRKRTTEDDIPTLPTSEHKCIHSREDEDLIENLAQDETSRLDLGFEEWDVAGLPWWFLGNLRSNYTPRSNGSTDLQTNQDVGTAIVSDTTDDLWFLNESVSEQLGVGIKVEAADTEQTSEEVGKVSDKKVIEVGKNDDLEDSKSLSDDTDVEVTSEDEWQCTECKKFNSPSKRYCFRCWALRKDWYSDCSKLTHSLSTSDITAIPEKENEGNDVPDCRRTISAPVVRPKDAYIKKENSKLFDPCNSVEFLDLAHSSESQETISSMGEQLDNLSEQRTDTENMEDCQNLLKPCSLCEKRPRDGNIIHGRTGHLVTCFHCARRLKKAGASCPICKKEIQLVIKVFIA
Target sequence (Q00987 whole entry, looked up): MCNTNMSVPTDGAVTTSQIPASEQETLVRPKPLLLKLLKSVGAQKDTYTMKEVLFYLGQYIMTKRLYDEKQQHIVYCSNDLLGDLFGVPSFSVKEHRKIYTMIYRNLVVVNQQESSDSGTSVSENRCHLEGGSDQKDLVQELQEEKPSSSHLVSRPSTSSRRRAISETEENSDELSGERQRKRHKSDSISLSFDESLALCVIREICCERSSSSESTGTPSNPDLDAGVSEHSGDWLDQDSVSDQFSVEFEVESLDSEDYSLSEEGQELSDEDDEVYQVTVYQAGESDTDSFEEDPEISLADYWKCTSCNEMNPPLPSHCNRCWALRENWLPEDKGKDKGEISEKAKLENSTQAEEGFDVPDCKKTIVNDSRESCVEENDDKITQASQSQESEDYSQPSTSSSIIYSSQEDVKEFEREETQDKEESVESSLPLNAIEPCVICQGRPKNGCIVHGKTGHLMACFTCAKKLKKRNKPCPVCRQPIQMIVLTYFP
Mdm2 MdmX conf: human Mdm2/MdmX binding inhibition, confirmed; shares compounds with Mdm2-MdmX inh; hit rate 55% among 10,000; inhibition, % at 8 µM; AID 489028; luminescent assay; in the data active = inhibition above about 40%
FLuc counter: counter-screen for Mdm2/MdmX inhibitors: full-length luciferase | shares compounds with Mdm2-MdmX inh | SaOS-2 full-length luciferase counterscreen, luminescence | inhibition, % at 8 µM | hit rate 77% among 6,200 | AID 504607;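 active = mean inhibition at 8 µM reaching about 37%, which flags the compound as non-specific, limit read from the data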;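 note: p53-null SaOS-2 cells with luciferase driven by a doxycycline-inducible promoter; compound on cells about two nights before reading with doxycycline added after day one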
Numbers stand for hits; 0 = inactive; - = not tested or not shown. Only some compounds are listed: those with a hit (about 3.8% of all), similar ones and a draw of the others.

SMILES | 697 NFkB inh | Shn3 inh set2 | Jurkat NFkB inh | Gli-Sufu antag | Mdm2-MdmX inh | Mdm2 MdmX conf | FLuc counter
CCc1ccc(-c2cc(C)no2)cc1S(=O)(=O)N1CCC(C)CC1 | 0 | 0 | 0 | 0 | 0 | - | -
COc1ccc(N(C(=O)c2cnccn2)C(C(=O)NCc2ccccc2)c2ccc(O)cc2)cc1 (centres undefined) | 0 | 0 | 0 | 0 | 0 | - | -
CCn1c(=O)c2cc(C(=O)NCCC(C)C)sc2c2ccccc21 | 0 | 0 | 0 | - | 0 | - | -
Cc1ccc(C(=O)N/C(=C\c2ccc(-c3ccc(Br)cc3)o2)C(=O)NCCCN(C)C)cc1 | 0 | 0 | 0 | 0 | 100 | 99 | 55
COc1ccc(-n2c(SCC(N)=O)nnc2-c2ccc(NS(=O)(=O)c3ccc(C)cc3)cc2)cc1 | 0 | 0 | 0 | 0 | 0 | - | -
Cc1ccc(N(C)S(=O)(=O)c2c(C)noc2/C=C/N(C)C)cc1 | 0 | 0 | 0 | 0 | 0 | - | -
Cc1cc(C)cc(NC(=O)c2sc3nc(C)cc(C)c3c2N)c1 | 0 | 0 | 0 | 0 | 0 | - | -
Nc1nc(SCc2ccccc2Cl)nc2nc3c(cc12)CCCC3 | 0 | 0 | 0 | 0 | 0 | - | -
O=C(O)CCCNC(=O)C(c1ccccc1)c1ccccc1 | 0 | 0 | 0 | 0 | 0 | - | -
COc1ccccc1C(=O)Nc1ccc2c(c1)nc(CCNC(=O)c1ccco1)n2C | 0 | 0 | 0 | 0 | 67.4 | 52.5 | 66.0
CCN1CCN(Cc2ccc(NC(=O)c3cc(NC(=O)C(=O)c4c[nH]c5ccccc45)cc(OC)c3)cc2C(F)(F)F)CC1 | 0 | 0 | 0 | 0 | 98.9 | 0 | -
O=C1CCCN1c1ccc(S(=O)(=O)Nc2ccc3c(c2)OCCO3)cc1 | 0 | 0 | 0 | 0 | 68.1 | 68.9 | 61.0
COc1cccc(NC(=O)Nc2nnc(-c3ccccc3SCc3ccccc3)s2)c1 | 0 | 0 | 0 | 0 | 53 | 0 | -
CCC(C)Sc1ccc(-c2nc3ccc(C)cn3c2NCc2ccccc2)cc1OC (centres undefined) | 0 | 0 | 0 | 0 | 97 | 57 | 39
Cc1ccc(S(=O)(=O)N2CCN(C(=O)COC(=O)/C=C/c3cccc([N+](=O)[O-])c3)CC2)c(C)c1 | - | 0 | - | 0 | - | - | -
CCC(C)NC(=O)Nc1ccc(Br)cc1 (centres undefined) | 0 | 0 | 0 | 0 | 0 | - | -
N#Cc1c(N2CCCCC2)nc(N2CCCCC2)c2c1CCN(Cc1ccccc1)C2 | 0 | 0 | 0 | 0 | 52.9 | 0 | -
CC(C)=CC(=O)OCc1csc(CC(=O)Nc2ccccc2C)n1 | 0 | 0 | 0 | 0 | 0 | - | -
Cc1cc(C)cc(NC(=O)CCc2nc3sc4c(c3c(=O)[nH]2)CCCC4)c1 | 0 | 0 | 0 | 0 | 82 | 94 | 96
COc1cc(C(=O)OC(C)C(=O)Nc2ccc3c(c2)OCO3)ccc1OCc1c(C)noc1C (centres undefined) | 0 | 0 | 0 | 0 | 0 | - | -
COc1ccccc1N(Cc1ccccc1)S(=O)(=O)c1cccc(C(=O)Nc2ccc(C)cn2)c1 | 0 | 0 | 0 | 0 | 54.9 | 0 | -
O=C(O)c1ccccc1OC(C(=O)Nc1cc(Cl)cc(Cl)c1)c1ccccc1 (centres undefined) | 0 | 0 | 0 | 0 | 76 | 0 | -
Cc1ccc(/C=C/C(=O)c2cc(Br)ccc2OC(=O)c2ccco2)cc1 | 0 | 0 | 0 | 0 | 0 | - | -
COC(=O)C1=C(C)N(Cc2ccccc2)C(=NCCc2c[nH]c3ccccc23)N[C@H]1c1cccc(C(F)(F)F)c1 | 0 | 0 | 0 | 0 | 100.5 | 40.7 | 58.0
CCCCn1c(N)c(N(CC(C)C)C(=O)c2cc(-c3ccc(F)cc3)nc3ccccc23)c(=O)[nH]c1=O | 0 | 0 | 0 | 0 | 0 | - | -
SMILES | 697 NFkB inh | Shn3 inh set2 | Jurkat NFkB inh | Gli-Sufu antag | Mdm2-MdmX inh | Mdm2 MdmX conf | FLuc counter
CC(=O)c1c(C)[nH]c(C(=O)OCc2nnc(-c3ccc([N+](=O)[O-])cc3)o2)c1C | 0 | 0 | 0 | 0 | 52.6 | 0 | -
COc1ccc(CCNC(=O)/C(C#N)=C2\N=C(NC(=O)c3ccco3)c3ccccc32)cc1 | 0 | 0 | 0 | 0 | 52 | 0 | -
COC(=O)C1=C(C)N(Cc2ccccc2)C(=NCCCCO)N[C@H]1c1cccc(C(F)(F)F)c1 | 0 | 0 | 0 | 0 | 51.6 | 0 | -
Nc1c(C(=O)NC2CCCC2)c2nc3ccccc3nc2n1/N=C/c1ccco1 | 0 | 0 | 0 | 0 | 73 | 0 | -
CCNc1nc(NCC)n2c(SC(C(=O)Nc3cc(Cl)cc(Cl)c3)c3ccccc3)nnc2n1 (centres undefined) | 0 | 0 | 0 | 0 | 95 | 0 | -
CC(C)(C)C(=O)N1CCN(c2ccc(NC(=O)c3ccc([N+](=O)[O-])o3)cc2)CC1 | 0 | 93 | 0 | 0 | 54 | 46 | 0
Cc1onc(-c2ccccc2)c1C(=O)Nc1nnc(C(C)C)s1 | 0 | 0 | 0 | 0 | 0 | - | -
CC(=O)Oc1ccc2c(c1)OC(c1ccccc1)CC21CC(C)(C)NC(=S)N1 (centres undefined) | 0 | 0 | 0 | 0 | 0 | - | -
CN(C)c1ccc(NC(=O)Nc2nc(C(N)C3CCCCC3)cs2)cc1 (centres undefined) | - | 0 | - | - | - | - | -
CCOc1ccc(-c2cc(CCCC(=O)Nc3cc(OC)ccc3OC)no2)cc1 | 0 | 0 | 0 | 0 | 0 | - | -
COc1ccc(CN(CC(=O)NCC2CCCO2)C(=O)CCC(=O)Nc2nccs2)cc1 (centres undefined) | 0 | 0 | 0 | 0 | 0 | - | -
COc1ccc2nc(-c3ccccc3)nc(SC)c2c1 | - | 0 | - | 0 | - | - | -
Cc1ccc(C(C)C)cc1NC(=O)Nc1ccc([N+](=O)[O-])cc1 | 0 | 86.9 | 0 | 0 | 89.1 | 81.5 | 41.7
COc1cc(/C=C/C(=O)c2ccc(NS(=O)(=O)c3ccc(C)cc3)cc2)cc(OC)c1O | - | 0 | - | 0 | - | - | -
CC1=CC(=O)C=C(C)C1=NOS(=O)(=O)c1ccccc1 | - | 0 | - | 0 | - | - | -
CSc1ncccc1C(=O)N1CCN(S(=O)(=O)c2cc(C)ccc2C)CC1 | 0 | 0 | 0 | 0 | 0 | - | -
COc1ccc(C(=O)c2c(C(F)(F)F)oc3c2C(=O)c2ccccc2C3=O)cc1 | 0 | 97 | 0 | 0 | 78 | 66 | 54
O=C(CCN1C(=O)/C(=C\c2ccccc2Cl)SC1=S)N1CCN(c2ccccc2)CC1 | 0 | 0 | 0 | 0 | 98 | 80 | 42
Cc1ccc2c(c1)c1ccc3c(c1n2C)C(=O)C=CC3=O | 0 | 95 | 0 | 0 | 86 | 71 | 57
COc1ccccc1/C=C/C(=O)c1cc(Br)ccc1OC(=O)c1ccco1 | 0 | 0 | 0 | 0 | 55 | 0 | -
CC(C)C[C@H](NC(=O)c1[nH]cnc1C(=O)Nc1ccc(Cl)cc1)C(=O)OC(C)(C)C | 0 | 0 | 0 | 0 | 0 | - | -
Cc1nn(Cc2ccc(Cl)c(Cl)c2)c(C)c1NC(=O)c1sc2ccccc2c1Cl | 0 | 0 | 0 | 0 | 53 | 0 | -
Cn1ncc2c(Nc3ccc(Br)cc3)nc(Nc3ccc(Br)cc3)nc21 | 0 | 0 | 0 | 0 | 60 | 0 | -
NC(=O)c1cccc(-c2cnc(N)c(C(=O)c3cccnc3)n2)c1 | - | 0 | - | 0 | - | - | -
COC(=O)C1=C(C)N(Cc2ccccc2)C(=NCc2ccc(OC)cc2)N[C@H]1c1ccccc1 | 0 | 0 | 0 | 0 | 64.9 | 0 | -
